According to the supplement of paper PMC10849652:
About 8,800 targets were measured; listed, in parts, are those with a hit and a random draw of the rest. About 0.5% of all pairs of compound and target were hits.

Columns and labels:
Test in all cases: log2 fold change, soluble protein after heating vs DMSO (PISA); higher = thermal stabilisation; K562 lysate, 10 uM; active = over 0.2 and 3.5 SD of the protein, either way, in both replicates (recomputed)
vemurafenib = compound: CCCS(=O)(=O)Nc1ccc(F)c(C(=O)c2c[nH]c3ncc(-c4ccc(Cl)cc4)cc23)c1F [vemurafenib]
In short: (§1)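 A 30 min treatment with 10 μM compound was applied to crude K562 extract at 1 mg/mL protein in PBS pH 7.4 with 1 mM MgCl2. Heating for 3 min spanned 48°C-58°C, after which aliquots were pooled, adjusted to 0.5% NP-40 at 4°C and spun at 21,000xg for 90 min. TMTpro 16plex LC-MS/MS of the supernatant, with channel sums equalised, gave values recorded as log-two fold change in thermal stability against solvent controls, from duplicates.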

[1] = compound: CCCS(=O)(=O)Nc1ccc(F)c(C(=O)c2c[nH]c3ncc(Cl)cc23)c1F
In short: as §1

barasertib = compound: CCN(CCCOc1ccc2c(Nc3cc(CC(=O)Nc4cccc(F)c4)[nH]n3)ncnc2c1)CCOP(=O)(O)O [barasertib]
In short: as §1

[2] = compound: CC[C@@H]1C(=O)N(C)c2cnc(Nc3ccc(C(=O)NC4CCN(C)CC4)cc3OC)nc2N1C1CCCC1
In short: as §1

volasertib = compound: CC[C@@H]1C(=O)N(C)c2cnc(Nc3ccc(C(=O)N[C@H]4CC[C@H](N5CCN(CC6CC6)CC5)CC4)cc3OC)nc2N1C(C)C [volasertib]
In short: as §1

[3] = compound: CCn1c(C(=O)N(C2CC2)C2CC2)cc2c3c(ncn3C)c(Nc3cc(C)n(C)n3)nc21
In short: as §1

[4] = compound: CCn1cc(-c2ccnc3[nH]c(-c4cccc(CN(C)C)c4)cc23)c(-c2ccc(NC(=O)N(C)C)cc2)n1
In short: as §1

[5] = compound: CN1CCC(CNc2ccc3ncc(-c4cccc(OC(F)(F)F)c4)n3n2)CC1
In short: as §1

saracatinib = compound: CN1CCN(CCOc2cc(OC3CCOCC3)c3c(Nc4c(Cl)ccc5c4OCO5)ncnc3c2)CC1 [saracatinib]
In short: as §1

sotrastaurin = compound: CN1CCN(c2nc(C3=C(c4c[nH]c5ccccc45)C(=O)NC3=O)c3ccccc3n2)CC1 [sotrastaurin]
In short: as §1

alvocidib = compound: CN1CC[C@H](c2c(O)cc(O)c3c(=O)cc(-c4ccccc4Cl)oc23)[C@H](O)C1 [alvocidib]
In short: as §1

Tubastatin A = compound: CN1CCc2c(c3ccccc3n2Cc2ccc(C(=O)NO)cc2)C1 [Tubastatin A]
In short: as §1

[6] = compound: CNC(=O)C1=CC=CC=C1NC2=NC(=NC=C2Cl)NC3=C(C=C(C=C3)N4CCOCC4)OC
In short: as §1

defactinib = compound: CNC(=O)c1ccc(Nc2ncc(C(F)(F)F)c(NCc3nccnc3N(C)S(C)(=O)=O)n2)cc1 [defactinib]
In short: as §1

[7] = compound: CNc1nc(-c2ccc3c(N)n[nH]c3c2)cc(N2C[C@@H](C(=O)NC3CCCCC3)CC[C@H]2C)n1
In short: as §1

encorafenib = compound: COC(=O)N[C@@H](C)CNc1nccc(-c2cn(C(C)C)nc2-c2cc(Cl)cc(NS(C)(=O)=O)c2F)n1 [encorafenib]
In short: as §1

[8] = compound: COC(=O)[C@H](CCSC)NC(=O)C1=C(C=C(C=C1)NC[C@H](CS)N)C2=CC=CC=C2
In short: as §1

alisertib = compound: COc1cc(Nc2ncc3c(n2)-c2ccc(Cl)cc2C(c2c(F)cccc2OC)=NC3)ccc1C(=O)O [alisertib]
In short: as §1

[9] = compound: COc1cc2nc(-c3cc(F)ccc3O)nc(N[C@@H]3CNC[C@H]3C(C)(C)O)c2cc1OC
In short: as §1

gefitinib = compound: COc1cc2ncnc(Nc3ccc(F)c(Cl)c3)c2cc1OCCCN1CCOCC1 [gefitinib]
In short: as §1

Measured: log2 fold change

ATAD3B (UniProt Q5T9A4)
Sequence of UniProt Q5T9A4 (Q5T9A4 whole entry, looked up): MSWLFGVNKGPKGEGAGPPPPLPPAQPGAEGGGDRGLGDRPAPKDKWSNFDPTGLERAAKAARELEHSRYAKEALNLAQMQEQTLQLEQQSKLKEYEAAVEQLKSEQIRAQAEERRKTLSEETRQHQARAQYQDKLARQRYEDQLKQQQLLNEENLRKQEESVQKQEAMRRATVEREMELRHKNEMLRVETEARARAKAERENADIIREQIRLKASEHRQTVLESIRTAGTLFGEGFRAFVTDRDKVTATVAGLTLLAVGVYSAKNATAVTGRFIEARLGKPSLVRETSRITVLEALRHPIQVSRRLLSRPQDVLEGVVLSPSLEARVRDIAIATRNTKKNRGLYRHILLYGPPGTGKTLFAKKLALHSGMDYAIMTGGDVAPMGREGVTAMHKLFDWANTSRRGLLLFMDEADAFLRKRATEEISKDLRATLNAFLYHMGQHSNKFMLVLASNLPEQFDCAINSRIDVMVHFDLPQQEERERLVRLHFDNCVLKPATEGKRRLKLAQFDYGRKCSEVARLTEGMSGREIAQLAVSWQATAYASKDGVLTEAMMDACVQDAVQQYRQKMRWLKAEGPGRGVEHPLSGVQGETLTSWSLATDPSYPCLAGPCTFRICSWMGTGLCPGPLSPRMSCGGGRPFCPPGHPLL
inactive: vemurafenib -0.022 | [1] 0.016 | barasertib -0.007 | [2] -0.004 | volasertib -0.019 | [3] 0.014 | [5] -0.205 | saracatinib -0.018 | sotrastaurin -0.013 | alvocidib 0.124 | Tubastatin A 0.047 | [6] -0.029 | defactinib 0.046 | [7] 0.039 | encorafenib 0.016 | [8] -0.128 | alisertib 0.006 | [9] -0.008 | gefitinib -0.001
active: [4] 0.383

CAPNS1 (UniProt P04632)
Sequence of UniProt P04632 (P04632 whole entry, looked up): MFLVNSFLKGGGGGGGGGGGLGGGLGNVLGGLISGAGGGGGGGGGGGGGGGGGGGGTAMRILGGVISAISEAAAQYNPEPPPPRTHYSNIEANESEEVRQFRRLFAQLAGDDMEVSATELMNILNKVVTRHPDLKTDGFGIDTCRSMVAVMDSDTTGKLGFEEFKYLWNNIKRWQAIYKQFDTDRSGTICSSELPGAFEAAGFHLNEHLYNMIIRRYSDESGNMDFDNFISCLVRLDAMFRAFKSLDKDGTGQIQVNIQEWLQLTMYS
active: [4] -0.334
inactive: vemurafenib -0.032 | [1] 0.021 | barasertib 0.11 | [2] -0.027 | volasertib 0.04 | [3] -0.006 | [5] 0.07 | saracatinib 0.003 | sotrastaurin -0.012 | alvocidib 0.021 | Tubastatin A -0.022 | [6] 0.032 | defactinib 0.027 | [7] -0.005 | encorafenib 0.022 | [8] -0.129 | alisertib -0.012 | [9] -0.051 | gefitinib -0.062

CBR1 (UniProt P16152)
Sequence of UniProt P16152 (P16152 whole entry, looked up): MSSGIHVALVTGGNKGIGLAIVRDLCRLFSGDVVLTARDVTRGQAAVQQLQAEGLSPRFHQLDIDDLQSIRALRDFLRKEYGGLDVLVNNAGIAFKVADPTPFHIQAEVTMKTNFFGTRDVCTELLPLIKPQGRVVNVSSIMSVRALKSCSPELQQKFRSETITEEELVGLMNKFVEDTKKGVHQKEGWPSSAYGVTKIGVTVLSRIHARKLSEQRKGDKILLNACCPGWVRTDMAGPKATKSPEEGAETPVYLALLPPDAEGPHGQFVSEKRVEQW
inactive: vemurafenib -0.009 | [1] 0.011 | barasertib -0.013 | [2] -0.019 | volasertib 0.004 | [3] 0 | [4] -0.096 | [5] 0.077 | saracatinib 0.037 | sotrastaurin -0.047 | alvocidib -0.013 | Tubastatin A 0.015 | [6] -0.006 | defactinib 0.008 | [7] -0.041 | encorafenib 0 | [8] 0.02 | alisertib -0.024 | [9] 0.023 | gefitinib -0.068

CALM2 (UniProt P0DP24)
inactive: vemurafenib 0.028 | [1] 0.011 | [2] 0.038 | volasertib 0.024 | [3] -0.079 | [4] -0.22 | [5] 0.237 | saracatinib 0.029 | sotrastaurin 0 | alvocidib -0.063 | Tubastatin A 0.018 | [6] -0.059 | defactinib -0.016 | [7] 0.124 | encorafenib 0.03 | [8] -0.085 | alisertib 0.011 | [9] 0.026 | gefitinib -0.13
active: barasertib 0.564

BOLA2 (UniProt Q9H3K6)
Sequence of UniProt Q9H3K6 (Q9H3K6 whole entry, looked up): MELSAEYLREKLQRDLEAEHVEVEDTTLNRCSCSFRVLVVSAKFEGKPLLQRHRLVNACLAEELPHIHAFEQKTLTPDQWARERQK
inactive: vemurafenib -0.086 | [1] -0.043 | barasertib 0.129 | [2] -0.068 | volasertib 0.004 | [3] 0.067 | [5] -0.04 | saracatinib -0.033 | sotrastaurin -0.038 | alvocidib 0.02 | Tubastatin A 0.015 | [6] -0.065 | defactinib 0.023 | [7] -0.052 | encorafenib 0.036 | [8] -0.057 | alisertib -0.006 | [9] 0.009 | gefitinib -0.03
active: [4] 0.604

BRAF (UniProt P15056)
Sequence of UniProt P15056 (P15056 whole entry, looked up): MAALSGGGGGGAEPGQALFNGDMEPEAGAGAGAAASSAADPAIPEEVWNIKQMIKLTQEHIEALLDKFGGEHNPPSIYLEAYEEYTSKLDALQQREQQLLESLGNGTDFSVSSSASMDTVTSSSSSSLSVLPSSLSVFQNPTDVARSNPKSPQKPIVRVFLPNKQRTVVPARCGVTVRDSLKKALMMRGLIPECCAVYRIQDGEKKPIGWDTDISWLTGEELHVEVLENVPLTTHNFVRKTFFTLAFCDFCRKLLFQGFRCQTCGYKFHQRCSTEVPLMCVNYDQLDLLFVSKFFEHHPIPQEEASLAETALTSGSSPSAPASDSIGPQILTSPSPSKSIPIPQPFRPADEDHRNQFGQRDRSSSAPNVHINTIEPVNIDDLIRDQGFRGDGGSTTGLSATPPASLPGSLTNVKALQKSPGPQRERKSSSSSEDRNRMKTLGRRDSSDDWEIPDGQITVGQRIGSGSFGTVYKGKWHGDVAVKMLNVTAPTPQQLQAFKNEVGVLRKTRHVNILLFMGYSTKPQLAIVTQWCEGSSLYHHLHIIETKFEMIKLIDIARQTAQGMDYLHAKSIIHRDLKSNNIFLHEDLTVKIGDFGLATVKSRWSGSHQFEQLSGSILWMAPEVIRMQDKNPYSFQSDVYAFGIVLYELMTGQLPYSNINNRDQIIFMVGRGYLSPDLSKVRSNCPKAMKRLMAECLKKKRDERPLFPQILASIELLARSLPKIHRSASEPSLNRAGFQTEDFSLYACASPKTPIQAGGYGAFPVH
inactive: barasertib 0.012 | [2] -0.069 | volasertib -0.044 | [3] -0.023 | [4] -0.11 | [5] 0.037 | saracatinib 0.017 | sotrastaurin -0.025 | alvocidib -0.019 | Tubastatin A -0.071 | [6] 0.016 | defactinib 0.067 | [7] -0.016 | [8] 0.043 | alisertib -0.021 | [9] -0.019 | gefitinib 0.045
active: vemurafenib 1.03 | [1] 0.765 | encorafenib 0.984

CDC16 (UniProt Q13042)
Sequence of UniProt Q13042 (Q13042 whole entry, looked up): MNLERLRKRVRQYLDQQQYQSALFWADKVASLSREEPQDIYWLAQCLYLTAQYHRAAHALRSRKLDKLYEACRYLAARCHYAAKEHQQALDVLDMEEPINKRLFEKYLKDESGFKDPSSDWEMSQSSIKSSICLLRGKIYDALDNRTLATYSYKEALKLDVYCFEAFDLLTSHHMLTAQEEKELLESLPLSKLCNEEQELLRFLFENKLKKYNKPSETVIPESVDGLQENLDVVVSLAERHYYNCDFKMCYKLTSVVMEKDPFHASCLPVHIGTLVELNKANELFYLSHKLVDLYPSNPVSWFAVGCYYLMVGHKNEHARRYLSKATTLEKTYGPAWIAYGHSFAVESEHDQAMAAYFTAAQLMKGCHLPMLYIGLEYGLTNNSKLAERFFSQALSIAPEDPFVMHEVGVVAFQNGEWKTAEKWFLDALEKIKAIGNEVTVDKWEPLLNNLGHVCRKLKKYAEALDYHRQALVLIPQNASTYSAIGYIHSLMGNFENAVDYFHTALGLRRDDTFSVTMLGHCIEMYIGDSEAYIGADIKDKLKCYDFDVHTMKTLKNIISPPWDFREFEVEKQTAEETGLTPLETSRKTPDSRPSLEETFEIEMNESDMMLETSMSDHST
inactive: vemurafenib -0.042 | [1] 0.001 | barasertib -0.018 | [2] -0.074 | volasertib -0.063 | [3] 0.043 | [4] 0.046 | [5] -0.041 | saracatinib -0.005 | sotrastaurin 0.02 | alvocidib 0.012 | Tubastatin A -0.1 | [6] 0.002 | defactinib -0.024 | [7] -0.097 | encorafenib 0.032 | [8] -0.133 | alisertib -0.008 | [9] -0.037 | gefitinib 0.017
